Reference: PubChem BioAssay (EPA / NIEHS)
Inconclusive results are not listed. Activity calls are given as the source filed them. How the source made its calls, unless noted: active means hit-call score of the fitted dose curve at least 0.9, where 1 is the maximum; inactive means score below 0.9.

Columns and labels:
[1] = ATG_TAL_CIS: Attagene CIS-FACTORIAL HepG2 Assay for human TAL Basal Promoter (AID 2282966); conditions: HepG2 Attagene cis-factorial TAL promoter reporter; actives raise or lower the signal;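 further: background control endpoint measuring basal TAL promoter reporter mRNA not a specific factor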
Procedure, shortened: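 HepG2 cells were transiently transfected with promoter-driven multiplexed reporter units and dosed for 24 h. Reporter mRNA was measured by RT-PCR with capillary electrophoresis fluorescence; bidirectional fits used DMSO as baseline, serving as a background control.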

[2] = ATG_TGFb_CIS: Attagene CIS-FACTORIAL HepG2 Assay for human Transforming Growth Factor (TGF) (AID 2282967); conditions: HepG2 Attagene CIS TGFb reporter, mRNA transcription; actives raise or lower the signal
Procedure, shortened: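 HepG2 cells transiently transfected with cis-promoter-driven multiplexed reporter units; 24 h compound exposure. Reporter mRNA measured by RT-PCR, 6-FAM labeling, HpaI digestion and capillary electrophoresis; bidirectional fit versus DMSO baseline.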

[3] = ATG_VDRE_CIS: Attagene CIS-FACTORIAL HepG2 Assay for human Vitamin D Receptor Element (VDRE) (AID 2282968); conditions: HepG2 VDRE cis-reporter transcription, actives raise or lower the signal
Procedure, shortened: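 HepG2 cells transiently transfected with cis-element reporter units, dosed 24 h; reporter mRNA measured by RT-PCR, 6-FAM labeling, HpaI digestion and capillary electrophoresis. Activity fitted bidirectionally against DMSO baseline.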

[4] = biological target: X-box-binding protein 1 (Homo sapiens) (UniProt P17861); assay: ATG_Xbp1_CIS: Attagene CIS-FACTORIAL HepG2 Assay for human X-box Binding Protein 1 (XBP1) (AID 2282972); conditions: HepG2 XBP1 cis-element reporter, Attagene multiplex; actives raise or lower the signal
Procedure, shortened: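 HepG2 cells transiently transfected with cis-regulated multiple reporter transcription units; endogenous transcription factor activity measured 24 hours after chemical dosing. Reporter mRNA quantified by RT-PCR, 6-FAM primer extension, HpaI digestion and capillary electrophoresis; bidirectional fitting versus DMSO.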

[5] = ATG_GAL4_TRANS: Attagene TRANS-FACTORIAL HepG2 Assay for GAL4 (Internal Marker) (AID 2282976; active means hit-call score of the fitted dose curve at least 0.9, where 1 is the maximum); conditions: HepG2 Attagene TRANS GAL4 internal marker reporter
Procedure, shortened: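 HepG2 cells transiently transfected with multiplexed GAL4-UAS reporter constructs were dosed for 24 h. Reporter mRNA was measured by RT-PCR, 6-FAM primer extension, HpaI digestion and capillary electrophoresis, and gain of signal was fitted relative to DMSO.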

[6] = biological target: Hepatocyte nuclear factor 4-alpha (Homo sapiens) (UniProt P41235); assay: ATG_HNF4a_TRANS: Attagene TRANS-FACTORIAL HepG2 Assay for human Hepatocyte Nuclear Factor 4 alpha (HNF4a) (AID 2282982; active means hit-call score of the fitted dose curve at least 0.9, where 1 is the maximum); conditions: HepG2 HNF4a transactivation reporter, mRNA readout
Procedure, shortened: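 HepG2 cells transiently transfected with multiplexed GAL4-UAS reporter units responsive to chimeric NR-GAL4 proteins; compound exposure 24 h. Reporter mRNA quantified by RT-PCR, 6-FAM labelling, HpaI digestion and capillary electrophoresis; gain of signal versus DMSO baseline.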

[7] = ATG_M_06_TRANS: Attagene TRANS-FACTORIAL HepG2 Assay for M06 Transcription Factor (Internal Marker) (AID 2282983; active means hit-call score of the fitted dose curve at least 0.9, where 1 is the maximum;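 further: reporter transcript level by RT-PCR then capillary electrophoresis fluorescence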); conditions: HepG2 Attagene TRANS M06 internal marker reporter
Procedure, shortened: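 HepG2 cells transiently transfected with multiplexed GAL4-UAS reporter transcription units; after 24 h compound exposure, reporter mRNA measured by RT-PCR, FAM-labelled primer extension, HpaI digestion and capillary electrophoresis. Gain-of-signal fitted versus DMSO baseline; background control readout.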

[8] = ATG_M_32_TRANS: Attagene TRANS-FACTORIAL HepG2 Assay for M32 Transcription Factor (Internal Marker) (AID 2282984; active means hit-call score of the fitted dose curve at least 0.9, where 1 is the maximum); conditions: HepG2 Attagene TRANS M32 internal marker reporter
Procedure, shortened: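 HepG2 cells transiently transfected with multiple GAL4-UAS reporter transcription units, dosed for 24 hours; reporter mRNA quantified by RT-PCR, 6-FAM primer extension, HpaI digestion and capillary electrophoresis. Gain-of-signal fitted versus DMSO baseline; internal background-control marker.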

[9] = biological target: Transcriptional activator Myb (Homo sapiens) (UniProt P10242); assay: ATG_Myb_CIS: Attagene CIS-FACTORIAL HepG2 Assay for human Myeloblastosis (Myb) Proto-Oncogene Transcription Factor (AID 2282986); conditions: HepG2 Attagene CIS-FACTORIAL Myb reporter transcription; actives raise or lower the signal
Procedure, shortened: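 After 24 h of compound dosing, total RNA from transfected HepG2 cells is reverse-transcribed and the reporter sequences amplified, labeled and separated by capillary electrophoresis. Values come from bidirectional fitting against DMSO.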

[10] = biological target: Nuclear respiratory factor 1 (Homo sapiens) (UniProt Q16656); assay: ATG_NRF1_CIS: Attagene CIS-FACTORIAL HepG2 Assay for human Nuclear Respiratory Factor 1 (NRF1) Orphan Gene (AID 2282987); conditions: HepG2 NRF1 cis-element reporter, Attagene multiplex; actives raise or lower the signal
Procedure, shortened: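 Measured: fluorescent reporter-specific RT-PCR products from transfected HepG2 cells, separated by capillary electrophoresis. Exposure lasted 24 h. Analysis used bidirectional curve fitting with DMSO as negative control.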

[11] = ATG_NFI_CIS: Attagene CIS-FACTORIAL HepG2 Assay for human Nuclear Factor I (NFI) (AID 2282989); conditions: HepG2 cis-regulatory reporter, NFI response element transcription; actives raise or lower the signal
Procedure, shortened: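 HepG2 cells transiently transfected with cis-element-driven multiplexed reporter transcription units, dosed for 24 h. Reporter mRNA quantified by RT-PCR, fluorescent labelling, HpaI digestion and capillary electrophoresis; bidirectional fit versus DMSO baseline.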

[12] = biological target: Oxysterols receptor LXR-beta (Homo sapiens) (UniProt P55055); assay: ATG_LXRb_TRANS: Attagene TRANS-FACTORIAL HepG2 Assay for human Liver X Receptor beta (LXRb) (AID 2282981; active means hit-call score of the fitted dose curve at least 0.9, where 1 is the maximum); conditions: HepG2 Attagene TRANS GAL4-LXRb reporter, mRNA
Procedure, shortened: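 HepG2 cells transiently transfected with multiple reporter transcription units carrying chimeric NR-Gal4 proteins acting on GAL4-UAS reporters; compound exposure 24 h. Reporter mRNA quantified by RT-PCR, 6-FAM labelling, HpaI digestion and capillary electrophoresis; gain of signal versus DMSO.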

[13] = biological target: Nuclear receptor subfamily 1 group I member 3 (Homo sapiens) (UniProt Q14994); assay: ATG_CAR_TRANS: Attagene TRANS-FACTORIAL HepG2 Assay for human Constitutive Androstane Receptor (CAR) (AID 2282969; active means hit-call score of the fitted dose curve at least 0.9, where 1 is the maximum;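 further: activators raise reporter mRNA above DMSO so AC50 marks induction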); conditions: HepG2 Attagene TRANS-FACTORIAL CAR reporter
Procedure, shortened: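 HepG2 cells transiently transfected with multiplexed GAL4-UAS reporter units expressing chimeric NR-Gal4 proteins; compound exposure 24 h. Reporter mRNA measured by RT-PCR, 6-FAM labelling, HpaI digestion and capillary electrophoresis; gain-of-signal fitted against DMSO baseline.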

[14] = biological target: Estrogen receptor (Homo sapiens) (UniProt P03372); assay: ATG_ERa_TRANS: Attagene TRANS-FACTORIAL HepG2 Assay for human Estrogen Receptor alpha (ERa) (AID 2282970; active means hit-call score of the fitted dose curve at least 0.9, where 1 is the maximum); conditions: HepG2 Attagene TRANS ERa GAL4 reporter, mRNA
Procedure, shortened: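 HepG2 cells transiently transfected with multiplexed GAL4-UAS reporter units; ERa activity read via exogenous chimeric NR-Gal4 protein. After 24 hour compound exposure, reporter mRNA measured by RT-PCR with 6-FAM labelling and capillary electrophoresis; gain-of-signal fitted relative to DMSO.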

[15] = ATG_M_19_TRANS: Attagene TRANS-FACTORIAL HepG2 Assay for M19 Transcription Factor (Internal Marker) (AID 2282974; active means hit-call score of the fitted dose curve at least 0.9, where 1 is the maximum); conditions: HepG2 Attagene TRANS-FACTORIAL M19 internal marker reporter
Procedure, shortened: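 Transfected HepG2 (GAL4-UAS MRTUs), 24 h compound, TriZol RNA, DNase-treated RT, reporter PCR, FAM label, HpaI digest, CE fluorescence; gain vs DMSO.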

[16] = biological target: Glucocorticoid receptor (Homo sapiens) (UniProt P04150); assay: ATG_GR_TRANS: Attagene TRANS-FACTORIAL HepG2 Assay for human Glucocorticoid Receptor (GR) (AID 2282978; active means hit-call score of the fitted dose curve at least 0.9, where 1 is the maximum;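 further: activators score as hits since higher reporter transcript over DMSO is fitted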); conditions: HepG2 Attagene TRANS GR reporter, mRNA transcription
Procedure, shortened: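 After 24 h incubation with test chemical, transfected HepG2 cells were lysed for RNA; reporter cDNA was amplified, FAM-labelled, HpaI-digested and sized on a capillary analyser. Signal gain relative to DMSO was scored.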

[17] = biological target: Bile acid receptor (Homo sapiens) (UniProt Q96RI1); assay: ATG_FXR_TRANS: Attagene TRANS-FACTORIAL HepG2 Assay for Farnesoid X Receptor (FXR) (AID 2282979; active means hit-call score of the fitted dose curve at least 0.9, where 1 is the maximum;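 further: hits raise reporter mRNA above DMSO so AC50 marks FXR activation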); conditions: HepG2 Attagene TRANS FXR-GAL4 reporter transcription
Procedure, shortened: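 HepG2 cells transiently transfected with reporter constructs in which a chimeric FXR-GAL4 protein drives a GAL4-UAS reporter; 24 h compound exposure. Reporter mRNA measured by RT-PCR, FAM labelling, HpaI digestion and capillary electrophoresis; gain-of-signal versus DMSO.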

[18] = biological target: Steroid hormone receptor ERR1 (Homo sapiens) (UniProt P11474); assay: ATG_ERRa_TRANS: Attagene TRANS-FACTORIAL HepG2 Assay for human Estrogen-Related Receptor alpha (ERRa) (AID 2282971; active means hit-call score of the fitted dose curve at least 0.9, where 1 is the maximum); conditions: HepG2 Attagene TRANS reporter, ERRa transactivation
Procedure, shortened: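 HepG2 cells transiently transfected with multiplexed GAL4-UAS reporter units reading chimeric ERRa-Gal4 activity; 24 h compound exposure. Reporter mRNA measured by RT-PCR, 6-FAM labelling, HpaI digest and capillary electrophoresis; gain of signal fitted versus DMSO baseline.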

[19] = biological target: Oxysterols receptor LXR-alpha (Homo sapiens) (UniProt Q13133); assay: ATG_LXRa_TRANS: Attagene TRANS-FACTORIAL HepG2 Assay for human Liver X Receptor alpha (LXRa) (AID 2282980; active means hit-call score of the fitted dose curve at least 0.9, where 1 is the maximum); conditions: HepG2 Attagene TRANS reporter, LXRa transactivation
Procedure, shortened: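 HepG2 cells were transiently transfected with multiplexed reporter units driven by chimeric LXRa–GAL4 fusion proteins, then dosed for 24 h. Reporter mRNA was quantified by RT-PCR, fluorescent labelling and capillary electrophoresis; gain of signal fitted against DMSO baseline.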

Measured: outcome

Glucocorticoid receptor (Homo sapiens), sequence (P04150 whole entry, looked up): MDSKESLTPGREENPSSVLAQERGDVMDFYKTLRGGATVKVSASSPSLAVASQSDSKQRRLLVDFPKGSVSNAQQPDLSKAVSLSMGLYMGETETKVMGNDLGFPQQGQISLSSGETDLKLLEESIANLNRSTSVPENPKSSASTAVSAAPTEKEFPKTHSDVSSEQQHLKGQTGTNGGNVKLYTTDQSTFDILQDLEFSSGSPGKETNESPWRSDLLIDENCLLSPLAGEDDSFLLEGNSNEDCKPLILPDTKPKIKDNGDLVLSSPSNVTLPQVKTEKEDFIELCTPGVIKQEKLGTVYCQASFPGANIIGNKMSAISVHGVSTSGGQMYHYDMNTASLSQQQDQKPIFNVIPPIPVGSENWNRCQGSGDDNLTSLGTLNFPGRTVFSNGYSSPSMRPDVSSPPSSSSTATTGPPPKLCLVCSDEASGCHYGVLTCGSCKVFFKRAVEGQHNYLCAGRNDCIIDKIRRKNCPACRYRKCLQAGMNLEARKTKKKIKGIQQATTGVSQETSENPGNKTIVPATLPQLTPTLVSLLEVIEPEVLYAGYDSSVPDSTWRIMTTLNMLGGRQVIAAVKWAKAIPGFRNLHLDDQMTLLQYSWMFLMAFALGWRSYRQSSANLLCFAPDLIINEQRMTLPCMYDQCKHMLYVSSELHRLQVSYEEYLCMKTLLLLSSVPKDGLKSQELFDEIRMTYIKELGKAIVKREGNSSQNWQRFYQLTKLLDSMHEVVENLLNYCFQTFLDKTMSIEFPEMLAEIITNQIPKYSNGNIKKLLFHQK
X-box-binding protein 1 (Homo sapiens), sequence (P17861 whole entry, looked up): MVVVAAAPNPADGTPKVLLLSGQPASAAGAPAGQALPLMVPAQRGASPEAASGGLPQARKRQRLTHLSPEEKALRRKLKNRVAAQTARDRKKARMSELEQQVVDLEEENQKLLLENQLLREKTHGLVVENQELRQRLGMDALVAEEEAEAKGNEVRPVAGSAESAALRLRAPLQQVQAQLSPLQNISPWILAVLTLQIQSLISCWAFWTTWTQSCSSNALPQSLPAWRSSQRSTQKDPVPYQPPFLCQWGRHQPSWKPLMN
Nuclear respiratory factor 1 (Homo sapiens), sequence (Q16656 whole entry, looked up): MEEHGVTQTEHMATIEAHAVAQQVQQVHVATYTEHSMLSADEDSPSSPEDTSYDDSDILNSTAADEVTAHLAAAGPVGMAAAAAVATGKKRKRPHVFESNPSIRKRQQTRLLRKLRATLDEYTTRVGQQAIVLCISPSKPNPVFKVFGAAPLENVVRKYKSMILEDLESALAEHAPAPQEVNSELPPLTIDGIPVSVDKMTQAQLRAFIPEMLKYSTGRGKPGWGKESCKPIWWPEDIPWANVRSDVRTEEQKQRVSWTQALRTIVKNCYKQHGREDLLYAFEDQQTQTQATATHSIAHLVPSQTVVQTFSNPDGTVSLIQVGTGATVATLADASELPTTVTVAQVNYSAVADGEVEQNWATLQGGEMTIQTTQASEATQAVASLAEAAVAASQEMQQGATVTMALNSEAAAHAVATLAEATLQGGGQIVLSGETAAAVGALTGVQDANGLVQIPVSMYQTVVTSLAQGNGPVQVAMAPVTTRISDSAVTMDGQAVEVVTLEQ
Transcriptional activator Myb (Homo sapiens), sequence (P10242 whole entry, looked up): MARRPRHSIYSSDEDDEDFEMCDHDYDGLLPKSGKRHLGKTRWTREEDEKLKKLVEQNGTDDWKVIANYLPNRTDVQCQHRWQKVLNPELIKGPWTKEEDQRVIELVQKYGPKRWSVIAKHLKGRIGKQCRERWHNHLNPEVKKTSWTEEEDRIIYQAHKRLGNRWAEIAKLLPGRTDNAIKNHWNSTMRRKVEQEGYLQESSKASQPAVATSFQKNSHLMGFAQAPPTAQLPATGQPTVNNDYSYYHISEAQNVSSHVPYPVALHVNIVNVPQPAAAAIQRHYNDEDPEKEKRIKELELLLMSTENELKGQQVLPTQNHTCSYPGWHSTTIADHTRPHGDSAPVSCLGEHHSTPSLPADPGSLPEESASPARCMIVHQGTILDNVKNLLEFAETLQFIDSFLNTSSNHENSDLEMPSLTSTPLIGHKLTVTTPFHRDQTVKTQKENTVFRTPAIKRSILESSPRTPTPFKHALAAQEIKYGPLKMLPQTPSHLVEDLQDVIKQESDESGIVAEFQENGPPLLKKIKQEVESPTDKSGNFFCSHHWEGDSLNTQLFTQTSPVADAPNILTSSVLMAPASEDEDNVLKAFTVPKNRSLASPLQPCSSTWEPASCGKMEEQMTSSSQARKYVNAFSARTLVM
Hepatocyte nuclear factor 4-alpha (Homo sapiens), sequence (P41235 whole entry, looked up, the tested form may be a part): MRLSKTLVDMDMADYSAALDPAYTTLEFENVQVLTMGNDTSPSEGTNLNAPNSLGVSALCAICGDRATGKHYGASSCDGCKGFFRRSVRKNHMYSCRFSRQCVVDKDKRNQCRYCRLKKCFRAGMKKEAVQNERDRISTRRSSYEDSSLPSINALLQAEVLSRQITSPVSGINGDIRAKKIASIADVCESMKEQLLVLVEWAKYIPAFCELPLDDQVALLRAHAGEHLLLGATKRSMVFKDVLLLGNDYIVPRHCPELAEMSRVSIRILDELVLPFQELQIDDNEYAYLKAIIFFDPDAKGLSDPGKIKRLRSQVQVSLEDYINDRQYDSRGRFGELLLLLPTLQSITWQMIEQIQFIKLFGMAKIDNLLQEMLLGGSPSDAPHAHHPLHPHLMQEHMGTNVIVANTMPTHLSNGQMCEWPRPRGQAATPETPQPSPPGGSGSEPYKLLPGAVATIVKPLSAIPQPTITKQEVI
Bile acid receptor (Homo sapiens), sequence (Q96RI1 whole entry, looked up, the tested form may be a part): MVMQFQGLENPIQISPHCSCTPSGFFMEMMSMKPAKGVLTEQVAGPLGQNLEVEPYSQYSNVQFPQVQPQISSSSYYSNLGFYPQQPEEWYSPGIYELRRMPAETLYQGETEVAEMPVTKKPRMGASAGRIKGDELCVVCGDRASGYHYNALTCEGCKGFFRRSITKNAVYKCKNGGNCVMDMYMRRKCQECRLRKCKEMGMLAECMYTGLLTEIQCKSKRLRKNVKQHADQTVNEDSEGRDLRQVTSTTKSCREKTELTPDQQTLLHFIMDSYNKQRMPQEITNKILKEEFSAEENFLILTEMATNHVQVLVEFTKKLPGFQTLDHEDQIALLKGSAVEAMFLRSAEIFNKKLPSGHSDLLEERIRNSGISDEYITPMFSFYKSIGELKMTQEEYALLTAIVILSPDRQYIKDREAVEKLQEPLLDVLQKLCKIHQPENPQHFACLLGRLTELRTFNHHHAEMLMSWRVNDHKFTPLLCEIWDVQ
Nuclear receptor subfamily 1 group I member 3 (Homo sapiens), sequence (Q14994 whole entry, looked up, the tested form may be a part): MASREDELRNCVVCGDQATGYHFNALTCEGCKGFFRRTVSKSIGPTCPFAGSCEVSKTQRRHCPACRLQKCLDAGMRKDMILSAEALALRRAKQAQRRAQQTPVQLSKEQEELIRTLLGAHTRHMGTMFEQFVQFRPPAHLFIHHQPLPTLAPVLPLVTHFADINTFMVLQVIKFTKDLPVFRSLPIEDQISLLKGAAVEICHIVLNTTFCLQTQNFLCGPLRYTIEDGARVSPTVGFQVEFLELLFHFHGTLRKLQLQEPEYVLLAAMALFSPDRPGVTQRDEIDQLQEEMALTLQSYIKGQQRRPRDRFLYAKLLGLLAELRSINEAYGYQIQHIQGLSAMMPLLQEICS
Oxysterols receptor LXR-beta (Homo sapiens), sequence (P55055 whole entry, looked up, the tested form may be a part): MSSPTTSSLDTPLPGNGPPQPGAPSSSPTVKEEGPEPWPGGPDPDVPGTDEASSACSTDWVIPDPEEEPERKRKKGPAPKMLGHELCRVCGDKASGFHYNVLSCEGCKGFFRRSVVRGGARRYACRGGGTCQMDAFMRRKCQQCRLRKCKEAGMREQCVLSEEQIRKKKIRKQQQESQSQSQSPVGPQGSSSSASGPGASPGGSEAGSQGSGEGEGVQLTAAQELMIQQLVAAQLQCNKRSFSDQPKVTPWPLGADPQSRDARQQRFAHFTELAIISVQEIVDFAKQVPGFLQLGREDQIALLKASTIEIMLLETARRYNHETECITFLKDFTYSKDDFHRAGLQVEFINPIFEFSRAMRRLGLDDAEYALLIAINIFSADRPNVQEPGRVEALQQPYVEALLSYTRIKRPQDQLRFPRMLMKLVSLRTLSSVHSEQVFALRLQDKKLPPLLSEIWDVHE
Steroid hormone receptor ERR1 (Homo sapiens), sequence (P11474 whole entry, looked up, the tested form may be a part): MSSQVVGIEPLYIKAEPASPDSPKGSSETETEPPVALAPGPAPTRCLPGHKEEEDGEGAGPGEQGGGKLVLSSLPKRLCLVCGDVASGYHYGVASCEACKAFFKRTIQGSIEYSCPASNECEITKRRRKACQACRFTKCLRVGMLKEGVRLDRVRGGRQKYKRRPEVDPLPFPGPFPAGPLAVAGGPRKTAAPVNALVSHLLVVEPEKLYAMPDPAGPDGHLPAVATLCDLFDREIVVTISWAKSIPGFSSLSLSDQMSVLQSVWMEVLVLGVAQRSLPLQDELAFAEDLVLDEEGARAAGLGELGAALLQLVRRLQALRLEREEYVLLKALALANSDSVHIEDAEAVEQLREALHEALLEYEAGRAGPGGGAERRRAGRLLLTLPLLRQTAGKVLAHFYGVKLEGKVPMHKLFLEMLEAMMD
Estrogen receptor (Homo sapiens), sequence (P03372 whole entry, looked up, the tested form may be a part): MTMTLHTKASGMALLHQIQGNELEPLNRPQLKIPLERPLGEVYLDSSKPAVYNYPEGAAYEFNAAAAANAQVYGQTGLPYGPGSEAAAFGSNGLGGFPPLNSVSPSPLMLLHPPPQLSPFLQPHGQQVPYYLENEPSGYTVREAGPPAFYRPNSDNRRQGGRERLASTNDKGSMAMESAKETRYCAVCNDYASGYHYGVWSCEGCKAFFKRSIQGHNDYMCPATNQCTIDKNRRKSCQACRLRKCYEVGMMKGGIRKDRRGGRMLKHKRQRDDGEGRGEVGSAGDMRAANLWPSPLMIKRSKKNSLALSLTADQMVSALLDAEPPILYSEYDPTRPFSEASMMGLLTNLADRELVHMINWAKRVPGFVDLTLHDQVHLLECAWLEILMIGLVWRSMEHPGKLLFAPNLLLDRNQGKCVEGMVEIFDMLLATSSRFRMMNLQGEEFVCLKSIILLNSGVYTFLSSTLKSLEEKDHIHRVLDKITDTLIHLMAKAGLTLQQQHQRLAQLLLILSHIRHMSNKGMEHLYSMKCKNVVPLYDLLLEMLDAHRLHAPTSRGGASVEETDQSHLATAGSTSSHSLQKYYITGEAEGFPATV

O=S1(=O)CCCO1
inactive: [1] | [2] | [3] | [4] | [5] | [6] | [7] | [8] | [9] | [10] | [11]

NC(=O)N1c2ccccc2C=Cc2ccccc21
inactive: [1] | [2] | [4] | [5] | [12] | [7] | [8] | [9] | [10] | [11]

CCCCCCCC1CCC(=O)O1 (centres undefined)
inactive: [1] | [2] | [13] | [14] | [4] | [15] | [16] | [17] | [8] | [9]

CC[C@H](C)C(=O)O[C@H]1C[C@H](O)C=C2C=C[C@H](C)[C@H](CC[C@@H](O)C[C@@H](O)CC(=O)O)[C@H]21
inactive: [1] | [2] | [3] | [4] | [5] | [16] | [6] | [7] | [9] | [10] | [11]

O=C(O)[C@H](O)[C@@H](O)C(=O)O
inactive: [1] | [2] | [18] | [4] | [5] | [16] | [17] | [19] | [7] | [9] | [10] | [11]
